Results with a measured potency or affinity are listed apart. The source made the active and inactive calls.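 Rule for the calls: active = cell killing whose fitted half-effect concentration is at most twice the top valid dose tested; inconclusive = flat curve with 30 to 70% killing, or a poor fit; inactive = effect in the rising direction, plus the rest.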

The text below walks through data of PubChem BioAssay AID1053124 (Broad Institute, 2014).

A short description of this assay: A549 cell cytotoxicity, dose response, cytotoxicity control, ATP luminescence, cherry-pick, set 2 (AID 1053124). To be noted: A549 viability, ATP luminescence (CellTiter-Glo), 72 h; series mostly up to 26 µM. (Cellular ATP, detected with luciferase, serves as a proxy for viable cell number.)
With `Cc1cc(-n2c(=O)c(C#N)cc3c(=O)n4ccccc4nc32)no1`, the call was inactive.

For the compound `CC(C)OCCCn1c(=N)c(C(N)=S)cc2c(=O)n3ccccc3nc21`, the compound was classed as inactive.

Turning to `O=C(Cc1csc(-c2ccccc2)n1)NCc1ccccc1F`, the outcome was inactive.

As to `CC(=O)c1sc(N/N=C\c2ccc(N(C)C)cc2)nc1C`, the result was inactive. As for `CCOc1ccc(NC(=O)CN(C)C(=O)CCCNC(=O)c2ccc(Cl)cc2)cc1OCC`, the result was inactive.

Turning to `CCC(C)NC(=S)N1CCN(Cc2ccc3c(c2)OCO3)CC1` (stereo not given), the call was inactive.

Consider `O=C(O)c1ccc(N/N=C/c2ccc(-c3ccccc3Cl)o2)cc1`, for which the call was inactive. In the case of `CCN(CC)c1ccc2cc(C#N)c(=O)oc2c1`, the outcome was inactive. For `O=C1CCc2cc(S(=O)(=O)NC(Cc3ccccc3)C(=O)NCCC3=CCCCC3)ccc2N1` (stereo not given), the call was inactive. In the case of `Cc1cc(-c2nc3cccnc3s2)ccc1NS(=O)(=O)c1cccs1`, the result was inactive. On to `CN1CCN(c2nc3ccccn3c(=O)c2/C=C(\C#N)S(=O)(=O)c2ccccc2)CC1`, for which the result was inactive.

For the compound `Cc1ccc(-n2c(C)cc(/C=N/NC(=O)Cn3c4ccccc4c(=O)c4ccccc43)c2C)cc1`, the compound was called inactive. Consider `COc1ccc(Cn2nnnc2C(CC(C)C)N2CCC(C(N)=O)CC2)cc1` (stereo not given), for which the call was inactive. Consider `N=c1c(C(=O)NCC2CCCO2)cc2c(=O)n3ccccc3nc2n1Cc1ccc(Cl)cc1` (stereo not given), for which the call was inactive. As for `O=c1[nH]c2ccccc2nc1/C=C/c1ccccc1`, the call was inactive.

With `CCOC(=O)c1cc(-c2ccccc2)sc1NC(=O)CSc1nnc(N)s1`, the result was inactive. `Cn1cc(C(c2ccccc2OCC(=O)O)c2cn(C)c3ccccc23)c2ccccc21`: the compound was classed as inactive. With `COc1cccc2c(=O)c3c(cnn3C)n(C)c12`, the outcome was inactive. On to `Cc1ccc(-n2nnnc2CNC(=O)C(=O)c2c[nH]c3ccccc23)cc1C`, for which the compound was called inactive. Consider `C=CCc1c(O)c(CC)cc2c(C)cc(=O)oc12`, for which the call was inactive. Consider `COc1ccc(C(=O)Oc2cc(N)n(S(=O)(=O)c3ccccc3)n2)cc1`, for which the outcome was inactive. Take `CCN1C=C(C(=O)OC)C(c2cccc(OC)c2OC)C(C(=O)OC)=C1`: the call was inactive. Under `CCOC(=O)c1cc2c(=O)n3ccccc3nc2n(Cc2ccc(Cl)cc2)c1=N` stands “inactive”; under `CC1(C)CC(=O)C2=C(C1)OC(N)=C(C#N)[C@@H]2c1ccccc1[N+](=O)[O-]`, “inactive”.

For `CN(C)/C=C/C(=O)c1c(F)cccc1F`, the compound was classed as inactive. With `CCNc1nc2nc3ccc(C)cn3c(=O)c2cc1C(=O)NCC1CCCO1` (stereo not given), the outcome was inactive. Take `CCCn1c(=N)c(S(=O)(=O)c2ccccc2)cc2c(=O)n3ccccc3nc21`: the compound was classed as inactive. With `C[C@H](NC(=O)c1nc[nH]c1C(=O)N[C@@H](Cc1ccccc1)C(=O)OC(C)(C)C)C(=O)OCc1ccccc1`, the compound was called inactive. Regarding `CC1CC(C)CN(CCCNC(=O)CCC(=O)N2CC(C)Oc3ccccc32)C1` (stereo not given), the outcome was inactive. For the compound `CCN(CC)CCN1C2=C(C(=O)CC(C)(C)C2)C(c2cccc(F)c2)C2=C1CC(C)(C)CC2=O`, the outcome was inactive. For the compound `CCOC(=O)c1c(C)n(C)c2ccc(OCC(O)CN3CCC(C)CC3)cc12` (stereo not given), the outcome was inactive. As to `Cc1cccn2c(=O)c3cc(C(=O)NCC4CCCO4)c(=N)n(CC4CCCO4)c3nc12` (stereo not given), the outcome was inactive.

In the case of `CCN(CC)c1ccc2cc(S(=O)(=O)c3ccc(Cl)cc3)c(=O)oc2c1`, the call was inactive.

With `CCn1c2ccccc2c(=O)c2ccccc21`, the compound was classed as inactive. Under `CCC(=O)N1C(C(=O)NCc2ccc(OC)cc2)CSC1c1ccc(OC)cc1` (stereo not given) stands “inactive”; under `Cc1cccn2c(=O)c(/C=C(\C#N)C(=O)NC3CCS(=O)(=O)C3)c(N3CCC(C(N)=O)CC3)nc12` (stereo not given), “inactive”. As to `O=c1c2ccccc2n(CC(O)CN2CCCCC2)c2ccccc12` (stereo not given), the result was inactive.

In the case of `CC(=O)NNc1cc(N2CCOCC2)nc(N2CCOCC2)n1`, the outcome was inactive. With `COc1ccc(CCNC(=O)c2cc(S(=O)(=O)N3CCCCC3)c[nH]2)cc1OC`, the compound was called inactive. On to `NC(=O)c1cc([N+](=O)[O-])ccc1NCc1cccnc1`, for which the compound was called inactive.
